Assay outcomes: PubChem BioAssay, several laboratories
HER2 expr 66K – Her2 kinase expression inhibition. SKBR-3 HER2 protein level, AlphaScreen, 18-24 h; active compounds read low. HER2 level % of control, % at 10 µM. 65,000 compounds, 0.69% hits;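 active means HER2 level under 5% of the carrier-only control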;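 further: lower value means stronger loss of Her2 protein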
PLAP act – human PLAP activation. P05187. purified PLAP enzyme, luminescent substrate read-out; active compounds read high. activation fold at 20 µM. 96,000 compounds, 1.2% hits; in the data active means activation fold above about 2
M1 agonist – activates the M1 muscarinic receptor | CHO-M1 cells, Fluo-4 calcium fluorescence, agonist mode; active compounds read high | B-score at 10 µM | 64,000 compounds, 3% hits | AID 626;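 active means fluorescence rise, raw or as B-score row- and column-corrected plate score, outside the 99.7% band of its plate's samples, either direction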
M1 antagonist – blocks the rat M1 muscarinic receptor response to acetylcholine. P08482. CHO-M1 cells, Fluo-4 calcium, ACh EC80 antagonist mode; active compounds read low. B-score at 10 µM. 64,000 compounds, 3.4% hits;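 active means calcium fluorescence response, raw or row-and-column corrected B-score, differing from the plate sample mean either way at a set confidence level, mostly lower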
Target sequence (P08482 whole entry, looked up): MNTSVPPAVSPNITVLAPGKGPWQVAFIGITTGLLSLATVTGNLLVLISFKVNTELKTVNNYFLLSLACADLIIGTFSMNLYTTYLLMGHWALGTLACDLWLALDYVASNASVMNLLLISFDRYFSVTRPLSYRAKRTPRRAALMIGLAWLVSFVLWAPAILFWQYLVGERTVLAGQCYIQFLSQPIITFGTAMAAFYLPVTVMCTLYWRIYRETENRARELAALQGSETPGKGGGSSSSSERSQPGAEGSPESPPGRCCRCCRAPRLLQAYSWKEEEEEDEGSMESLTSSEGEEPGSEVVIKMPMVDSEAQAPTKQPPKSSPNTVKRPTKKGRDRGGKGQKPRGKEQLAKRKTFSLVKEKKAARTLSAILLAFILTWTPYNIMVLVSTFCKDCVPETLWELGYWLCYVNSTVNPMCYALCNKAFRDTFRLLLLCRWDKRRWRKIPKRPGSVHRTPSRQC
Cav32 inh – blocks human Cav3.2 T-type calcium channel; O95180; Cav3.2-expressing cells, Fluo-4 calcium fluorescence FDSS; active compounds read low; B-score at 10 µM; 100,000 compounds, 4% hits; AID 449739;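 active means single-dose well whose peak fluorescence ratio is a statistical outlier from its plate by either plate-standardised score or position-corrected B-score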
M1 antag conf – M1 muscarinic receptor (rat) antagonism, confirmed | shares compounds with M1 antagonist | CHO-M1 cells, Fluo-4 calcium, ACh EC80 antagonism; active compounds read low | calcium response (max-min fluorescence) at 10 µM | 1,700 compounds, 43% hits | AID 677;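 active means calcium response below the same-plate mean of wells given acetylcholine alone at its 80%-effect dose, minus 3 SD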
mGluR4 antag – selectivity test for M1 antagonists: human mGluR4 receptor; shares compounds with M1 antagonist; CHO-mGluR4 calcium flux, Fluo-4 fluorescence, glutamate EC80; active compounds read low; fluorescence response (max-min) at 10 µM; 1,700 compounds, 0.9% hits; AID 678;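 active means fluorescence response below the plate's average for near-maximal glutamate wells, less 3 SD of those wells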;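 further: raw unnormalized fluorescence span taken in the window right after glutamate addition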
Hits are given with their value; i = inactive; nt = not tested or not shown. Most compounds without a hit are left out; they make up all but 7.9% or so of the library.

SMILES	HER2 expr 66K	PLAP act	M1 agonist	M1 antagonist	Cav32 inh	M1 antag conf	mGluR4 antag
CN1C2CCC1CC(OC(c1ccccc1)c1ccccc1N)C2 (stereo not drawn)	nt	nt	nt	nt	i	nt	nt
CCc1nc(N2CCNCC2)c(C#N)c2c1CSC(C)(C)C2	i	i	i	-5.2	nt	264	i
CC1(C)CN=C(NCc2ccccc2Cl)S1	i	i	i	-5.1	i	350	i
CCCCOc1ccc(CN2CCN(CC)CC2)cc1	nt	i	nt	nt	i	nt	nt
COC(=O)C1=C(c2cccc(OC)c2OC)C[C@@H]2CC[C@H]1N2C(=O)NCc1ccc(C(F)(F)F)cc1	nt	nt	nt	nt	i	nt	nt
CCCCCCOc1ccc(CN2CCN(CCO)CC2)cc1	i	i	i	-5.3	i	366	i
COc1ccccc1CC1/C(=N/O)C2CCN1CC2 (stereo not drawn)	i	i	i	-2.6	i	i	i
c1cc2n(c1)-c1c(ccc3c1OCO3)CNC2c1ccc2c(c1)OCO2 (stereo not drawn)	i	i	i	-10	i	305	i
CCCCOc1ccc(CN2CCN(CCO)CC2)cc1	i	i	i	-4.8	i	310	i
COC(=O)C(O)(c1ccc(N(C)S(=O)(=O)c2ccccc2)cc1)C(F)(F)F (stereo not drawn)	i	i	i	-11	i	i	i
CC(C)c1cccc(C(C)C)c1OCCn1ccnc1	i	i	i	-2	i	416	i
COC(=O)C1=C(c2ccccc2)C[C@@H]2CC[C@H]1N2C(=O)N1CCOCC1	nt	nt	nt	nt	i	nt	nt
COc1ccc(C2NCc3ccc4c(c3-n3cccc32)OCO4)cc1O (stereo not drawn)	i	i	i	-2.2	i	108	i
